Measured values: PubChem BioAssay AID463173 (ICCB-Longwood Screening Facility, Harvard Medical School, 2010)
Among all 52,000 compounds or so, about 4,300 (8.3%) were called active. Only a selection was taken, and actives are over-represented in it overall. Values without a mark were called inactive. Cut-off read from the data, not from the text of the source: active = survival mostly below about 52% (no sharp cut-off); inactive = mostly above about 56%.

Test system: DeltatarO mutant
Test: growth inhibition of S. aureus wild type versus tarO mutant, primary screen, teichoic acid synthesis inhibitors, RN4220, OD600 (AID 463173)
Conditions: OD600, 18 h, active compounds read low, screened at 18.75 µg/mL (by protocol)

Row | SMILES | survival
1 | CC(C)c1ccc(S(=O)(=O)Nc2ccc(O)c(Sc3nc4ccccc4s3)c2)cc1 | 1% (active)
2 | COc1cc2c(cc1NC(=O)COc1cc(C)cc(C)c1)oc1ccccc12 | 59%
3 | COc1cccc(-c2nc(S(=O)(=O)c3ccc(Cl)cc3)c(NCc3ccccc3)o2)c1 | 180%
4 | COc1cc(NS(=O)(=O)c2cnc(N)nc2)cc(OC)c1 | 76%
5 | O=C(NC1CC(=O)N(c2ccc(F)cc2)C1)C(c1ccccc1)c1ccccc1 (centres undefined) | 124%
6 | Cc1cc(C)cc(NC(=O)c2cc(S(=O)(=O)N3CCCC3)ccc2F)c1 | 92%
7 | COc1ccc(NC(=O)CSc2oc(-c3ccc(C)cc3)nc2S(=O)(=O)c2ccc(C)cc2)c(OC)c1 | 60%
8 | COc1cc(OC)c(NC(=O)c2ccc3c(Cl)c4c(nc3c2)CCCC4)cc1Cl | 85%
9 | Cc1cc(C)cc(NS(=O)(=O)c2ccc3[nH]cc(C(=O)NC4CCCCC4)c(=O)c3c2)c1 | 17% (active)
10 | CCOc1ccccc1Nc1sc(C(=O)c2ccccc2)c(N)c1S(=O)(=O)c1ccc(C)cc1 | 92%
11 | CCOc1ccc(NC(=O)NCCN2CCN(c3cc(Cl)ccc3C)CC2)cc1 | 54%
12 | CCOC(=O)c1ccccc1NC(=O)CSc1nc2ccncc2[nH]1 | 85%
13 | CCOC(=O)c1c(Nc2ccc(O)cc2)nnc(-c2ccccc2)c1-c1ccccc1 | 95%
14 | Cc1cccc(C)c1NC(=O)Cn1nnc(S(=O)(=O)c2ccccc2)c1N | 91%
15 | CCc1ccccc1NC(=O)CCS(=O)(=O)c1cccc2nonc12 | 74%
16 | Cc1nn(-c2ccc(N3CCCC3)nn2)c(C)c1CCC(=O)Nc1ccc(F)c(Cl)c1 | 68%
17 | CN1CCN(Cc2c(O)ccc3cc(-c4ccccc4)c(=O)oc23)CC1 | 105%
18 | Cc1cc(C)n(-c2nc3cc(Cl)ccc3nc2N2CCN(c3ccccc3F)CC2)n1 | 98%
19 | Cc1ccc(Cn2c(=N)n(CC(=O)c3ccccc3)c3ccccc32)cc1 | 65%
20 | CCc1nn(CC(=O)NCc2ccccc2Cl)c(=O)c2cc3ccccc3n12 | 62%
21 | O=C(Nc1cc(C(F)(F)F)ccc1Cl)c1ccc2c(c1)CCN2S(=O)(=O)c1ccccc1 | 48%
22 | Cc1cccc(C)c1-n1ncc(C(=O)NCCCN2CCCCC2)c1C1CCN(C(=O)OC(C)(C)C)CC1 | 89%
23 | Cc1ccc(S(=O)(=O)Cn2nnnc2CN2CCC(Cc3ccccc3)CC2)cc1 | 100%
24 | CNC(=O)CSc1nnc(NC(=O)Nc2ccccc2)s1 | 94%

Row | SMILES | survival
25 | Cc1ccc(NC(=O)Cn2nc(C)c3nn(-c4ccc(Cl)cc4)c(C)c3c2=O)cc1C | 75%
26 | Cc1sc2ncn(CC(=O)N3CCN(c4ccc(F)cc4)CC3)c(=O)c2c1S(=O)(=O)N1CCC(C)CC1 | 75%
27 | O=C(Nc1ccccc1O)c1ccccn1 | 77%
28 | CC(NC(=O)c1ccc2c(c1)CCN2S(C)(=O)=O)c1ccccc1 (centres undefined) | 91%
29 | CCN(CC)S(=O)(=O)c1nnc(NC(=O)c2ccc(C(C)C)cc2)s1 | 44% (active)
30 | COc1ccc(NC(=O)CSc2nc3ccccc3n2Cc2cccc(OC)c2)cc1 | 134%
31 | O=C1OCCC1Sc1nc2ccccc2n1Cc1ccccc1 (centres undefined) | 73% (active)
32 | CCCCn1c(SCC(=O)NCc2ccc(C)cc2)nc2c(sc3ccccc32)c1=O | 89%
33 | CCCOc1ccc(C2c3c(-c4ccccc4O)n[nH]c3C(=O)N2CCCOCC)cc1OCC (centres undefined) | 81%
34 | Cc1ccc(NC(=O)CSc2nc(-c3cccs3)cc(C(F)(F)F)n2)cc1C | 155%
35 | CCCCN(CCCC)CCNC(=O)Cn1nc(CC)n2c(cc3sc(C)cc32)c1=O | 85%
36 | CCN(CC)Cn1nc(-c2ccccc2Cl)oc1=S | 77%
37 | Cc1cc(C)cc(NC(=O)Cn2c(-c3cncs3)nc3ccccc32)c1 | 37% (active)
38 | CCOc1ccc(C(=O)CSc2nc3cc(C(=O)NC4CCCC4)ccc3c(=O)n2CC2CCCO2)cc1 (centres undefined) | 8% (active)
39 | O=C(CSc1nnc(-c2ccccc2)o1)Nc1ccccc1 | 82%
40 | COc1ccccc1CNC(=O)c1cnc2sc(N3CCCCC3)nn2c1=O | 66%
41 | CC(=O)Nc1ccc(NC(=O)C(Cc2ccccc2)N2Cc3ccccc3C2=O)cc1 (centres undefined) | 82%
42 | COc1ccc(S(=O)(=O)N2CCN(C(=O)c3cc(-c4ccc(Br)cc4)n[nH]3)CC2)cc1OC | 73%
43 | O=C(c1ccccc1)N1CCCCC1CCN1CCCCC1 (centres undefined) | 70%
44 | Cc1cc(C)cc(C(=O)N(Cc2nc(-c3ccc(Cl)cc3)no2)C(C)C)c1 | 14% (active)
45 | Cc1ccc(C)c(NS(=O)(=O)c2ccc3c4c(cccc24)C(=O)N3)c1 | 52% (active)
46 | Cc1ccc(Nc2c(-c3ccccc3O)nc3cc(C)ccn23)cc1 | 78%
47 | CCCCCN1C(C(=O)c2ccccc2)=C(NC(C)=O)c2ccccc2S1(=O)=O | 58%
48 | Cc1nn(-c2ccccc2)c2sc(C(=O)Nc3cccc(O)c3)cc12 | 5% (active)

Row | SMILES | survival
49 | CCc1c(C)nc2cc(-c3ccc(OC)c(OC)c3)nn2c1NCC(C)(C)CN(C)C | 98%
50 | O=C1CC(c2nc3ccccc3[nH]2)CN1c1cccc(Cl)c1 (centres undefined) | 81%
51 | CCC(C(=O)Nc1ccccc1OC)n1c(C(=O)OC)cc2sc(Cl)cc21 (centres undefined) | -6% (active)
52 | Cc1cc(C)cc(NC(=O)c2cc(S(=O)(=O)NCCC3=CCCCC3)ccc2F)c1 | 67%
53 | CCN(C(=O)c1cc2c(s1)-c1ccccc1OC2)c1cc(Cl)ccc1OC | 15% (active)
54 | Cc1ccc(C)c(NC(=O)CCc2c(C)n(C)c3cc(-c4ccccc4C)nn3c2=O)c1 | 63%
55 | C/C(=N\NC(N)=O)C1CC(Cc2ccccc2)C(=O)O1 (centres undefined) | 57%
56 | COc1cc2c(-c3ccccc3C)nc3c(c(C)nn3-c3ccccc3)c2cc1OC | 35% (active)
57 | CCCCNC(=O)CCCn1c(=O)c2ccccc2n(Cc2cccc(Cl)c2)c1=O | 100%
58 | Cn1c(=O)c2c(nc(N3CCOCC3)n2Cc2ccccc2F)n(C)c1=O | 71%
59 | Cc1c(C(=O)NCc2ccccc2Br)oc2ccc3c(c12)C(=O)CC(C)(C)O3 | 83%
60 | CCC(=O)N1CCc2cc(S(=O)(=O)CCC(=O)N3CCN(c4cccc(C)c4)C(C)C3)ccc21 (centres undefined) | 76%
61 | CC(NC(=O)c1nn(C)c2c1CSc1ccccc1-2)c1ccccc1 (centres undefined) | 76%
62 | CCOc1ccc(CCNC(=O)c2sc3ncccc3c2-n2c(C)ccc2C)cc1 | 106%
63 | Cc1cc(C)c2c(=O)cc(C(=O)Nc3ccccc3Cl)oc2c1 | 62%
64 | CCN(CC)C(=O)CSc1nc2cc3c(cc2c(=O)n1CCCC(=O)NCc1ccc(OC)cc1)OCO3 | 71%
65 | CSc1ccc(CCNC(=O)c2c(C)oc3ncn(C)c(=O)c23)cc1 | -2% (active)
66 | CCN(CC)c1ccc(NC(=O)c2cnn(-c3ccccc3)c2-n2cccc2)c(C)c1 | 115%
67 | Cc1cc(C)n(-c2nc(C)c(C)c(=O)n2CC(=O)Nc2ccc(OC(F)(F)F)cc2)n1 | 90%
68 | COc1ccc(N(CC(=O)NCc2ccc(F)cc2)S(=O)(=O)c2c(C)n[nH]c2C)cc1 | 79%
69 | Cc1ccc(CNCc2c(C(=O)O)n(Cc3ccccc3C)c3cc(C)ccc23)cc1 | 67%
70 | COc1ccc(OC)c(C2Nc3c(C)cc(C)cc3-c3cc(C)nn32)c1 (centres undefined) | -3% (active)
71 | CC(C)(C)C(=O)Nc1cccc(C(=O)OCc2cc(=O)n3nc(C4CCCCC4)sc3n2)c1 | 124%
72 | CCOc1ccc(NC(=O)C(=O)NCCc2csc(-c3ccc(F)cc3)n2)cc1 | 82%

Row | SMILES | survival
73 | Cn1c(NCc2ccccc2F)nc2ccccc21 | 93%
74 | CCOc1cc(C(=O)OCc2cc(=O)n3nc(C4CC4)sc3n2)cc(OCC)c1OCC | 79%
75 | CCC(C(=O)Nc1cc(C)ccc1C)n1c(=O)c(C(F)(F)F)nc2ccccc21 (centres undefined) | 102%
76 | Cn1nc(C(=O)N2CCN(c3ccccc3F)CC2)c2c1-c1ccccc1S(=O)(=O)C2 | 60%
77 | O=C(CCS(=O)(=O)c1ccc(Br)s1)Nc1cc(C(F)(F)F)cc(C(F)(F)F)c1 | 42% (active)
78 | CCOC(=O)c1ccc(NC(=O)Cc2coc3cc(C)cc(C)c23)cc1 | 60%
79 | COc1ccc(Cl)cc1NC(=O)CN(C)S(=O)(=O)c1ccc2c(c1)CCCN2C(C)=O | 78%
80 | COC(=O)C(C)Sc1ncnc2c1c(-c1ccccc1)cn2-c1ccc(F)cc1 (centres undefined) | 76%
81 | Cc1nnc2c3ccccc3nc(Nc3ccc(F)cc3Cl)n12 | 83%
82 | COc1ccc(-n2nc(C(=O)NCCc3ccc(OC)c(OC)c3)c3c4ccccc4n(C)c3c2=O)cc1Cl | 95%
83 | CCOC(=O)Cn1cc2c(c1-c1ccc(Cl)cc1)c(=O)n(C)c(=O)n2C | 60%
84 | CCCOc1cccc(C(=O)Nc2cccc(NC(=O)c3ccc(Cl)cc3Cl)c2)c1 | 88%
85 | CCn1c(=O)c2sccc2n2c(CCC(=O)N3CCN(c4ccc(C(C)=O)cc4)CC3)nnc12 | 65%
86 | CCCCc1ccc(NC(=O)Cn2nnc3sc4c(c3c2=O)CCC(C)C4)cc1 (centres undefined) | 58%
87 | Cc1ccccc1NC(=O)CCn1nc(-c2ccc(Cl)cc2)c2ccccc2c1=O | 95%
88 | CC(C)(C)C(=O)CSc1nc2ccsc2c(=O)n1Cc1ccccc1Cl | 77%
89 | CCOc1nc(Nc2ccc(OC)cc2)nc(N2CCOCC2)n1 | 70% (active)
90 | COc1ccc(C)cc1NC(=O)c1cc(S(=O)(=O)NCCC2=CCCCC2)ccc1F | 105%
91 | Cc1ccc(NC(=O)CSc2nc3c(oc4ccccc43)c(=O)n2Cc2ccco2)cc1 | 70%
92 | CC(NC(=O)c1ccc2c(c1)CCN2S(=O)(=O)c1ccccc1)c1ccccc1 (centres undefined) | 37% (active)
93 | Cc1ccc(-n2nc3cc(C)c(NC(=O)c4ccc(-c5ccccc5)o4)cc3n2)cc1 | 46% (active)
94 | Cc1ccccc1NC(=O)c1c(C)oc2ccc(O)c(CN3CCCC(C)C3)c12 (centres undefined) | 108%
